# PMK inhibit = blocks S. pneumoniae phosphomevalonate kinase | purified PMK, PK/LDH-coupled NADH absorbance 340 nm | inhibition, % at 10 µM | 65,000 compounds, 0.49% hits | AID 539;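 active = top-ranked compounds by inhibition in the single 10 µM screen, taking a fixed number of the strongest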;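 also: 0% = full reaction with DMSO carrier and 100% = background rate without enzyme reaction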
# Autofluor 339 = intrinsic fluorescence of library compounds, ex339/em460 – biochemical, MLSMR library, data from DPM-DC assay, artefact control, profiling panel; compound autofluorescence, ex339/em460 nm, NADH buffer; active compounds read high; 1 = no-compound wells, NADH background; fluorescence fold increase at 10 µM; 65,000 compounds, 5.5% hits;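 active = at 10 µM, mean starting fluorescence two-fold or more over control wells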;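 also: signal is the first read of a kinetic run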
# MK inhibit = blocks S. pneumoniae mevalonate kinase. inhibition, % at 10 µM. purified MK, PK/LDH-coupled NADH absorbance 340 nm. 65,000 compounds, 0.48% hits. AID 555;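 active = ranked among the strongest by inhibition in the single 10 µM screen, a fixed top-ranked set picked for dose follow-up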
# NADH coupling = blocks coupling enzymes of NAD/NADH assays | IC50, µM (top dose mostly 10 µM), inactives show at the top dose inhibition | 65,000 compounds, 0.02% hits | AID 774 | coupled PK/LDH NADH assays, four targets;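 active = single-dose screening hits from any of four coupled enzyme assays that gave an IC50 when retested across doses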;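 also: the DPM-DC format reads NADH fluorescence rather than 340 nm absorbance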
# Abs 340nm = compounds absorbing at 340 nm; compound absorbance at 340 nm, fold over control; fold change at 10 µM; 65,000 tested, under 10 active; AID 708;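 active = at 10 µM dose, initial 340 nm absorbance at least 2 fold that of control wells; inactive = change under 2 fold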;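 also: initial absorbance extrapolated from kinetic A340 decline of NADH oxidation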
# DPM-DC inhibit = inhibitors of Streptococcus pneumoniae diphosphomevalonate decarboxylase; 65,000 compounds, 0.49% hits; AID 556; calls only at 10 µM; purified DPM-DC, PK/LDH coupled NADH fluorescence;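 active = the 320 compounds with the highest percent inhibition in the single-dose primary screen, excluding strongly autofluorescent ones, cut at about 32% in these data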;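 also: kinetic rate of NADH fluorescence loss reporting ADP formed by the decarboxylase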
# Active calls of the source: *; i = inactive; . = no result given; + = active, no number; [ ] = another dose, or the depositor's remark. Hits are enriched below; roughly 6.5% of the tested compounds scored in any of these assays.
SMILES,PMK inhibit,Autofluor 339,MK inhibit,NADH coupling,Abs 340nm,DPM-DC inhibit
Cc1c2ccncc2c(C)c2c1[nH]c1ccccc12,1,2*,5,1%,1,+[fluoresces]
O=P1(NC2CCCC2)COc2ccccc2OC1,12,0.98,10,19%,1,+
CCC(=NCC1CCCO1)c1c(O)[nH]c(=O)[nH]c1=O (configuration not stated),14,1.1,13,9%,0.98,i
CCC(C)NC(=O)c1c(N)n(Cc2ccc3c(c2)OCO3)c2nc3ccccc3nc12 (configuration not stated),0,4*,14,7%,1,.
COCCn1cc(C(=O)N2CCC3(CC2)OCCO3)c2c3ccccc3n(C)c2c1=O,13,4.3*,0,7%,1,.
Nc1c(C(=O)NCCN2CCOCC2)c2nc3ccccc3nc2n1Cc1ccco1,9,3.9*,14,12%,1,.
CCOC(=O)c1[nH]c(C)c(C(=O)N2CCC3(CC2)OCCO3)c1C,10,1.1,0,3%,0.99,i
CC1=CC(=C2C(=O)NC(=O)NC2=O)C=C(C(F)(F)F)N1C(C)C,9,1,6,6%,1.1,i
Cc1cc2c(C(F)(F)F)cc(=O)oc2c2c1NCCC2,26*,1.3,0,9%,1,i
COc1cc(CN2CCN(C(=O)COc3ccccc3)CC2)cc(OC)c1OC,0,1.1,47*,16%,1,i
O=C(CN1C2CCC1CC(O)(c1cccnc1)C2)Nc1ccc2c(c1)OCO2 (configuration not stated),11,1,3,4%,0.97,i
CN1C(=O)N(C)C(=O)C(CCc2ccccn2)(CCc2ccccn2)C1=O,10,1.1,8,10%,1,i
Nc1ccccc1C(=O)OCCOc1ccccc1,10,2.8*,7,7%,1,i
CC(=NCC1CCCO1)c1c(O)n(C)c(=O)n(C)c1=O (configuration not stated),9,1.1,12,7%,1,i
CCCCOCCCn1c(N)c(C(=O)OC(C)COC)c2nc3ccccc3nc21 (configuration not stated),8,2.4*,13,11%,1,.
CN(C)C1(c2nnnn2CCOC(=O)Nc2ccc(Cl)cc2)CCCCC1,15,1.1,5,7%,1,i
CN1C(=O)N(C)C(=O)C2(Sc3ccccc3C2=O)C1=O,7,5*,0,4%,1,.
CC1(C)CC(=O)C(C=NCCN2CCN(C(=O)Cc3ccc(Cl)cc3)CC2)=C(O)C1,3,1,8,4%,1,i
CCOC(=O)c1c(C)n(Cc2ccco2)c2ccc(O)cc12,2,1.1,0,1%,1,i
Cn1cc(CCC(=O)N2CCC3(CC2)OCCO3)c2ccccc21,21,1,3,8%,0.97,i
CC(=O)OC1N=C(c2ccccc2)c2ccccc2NC1=O (configuration not stated),9,1.1,3,4%,1,i
Nc1c(C(=O)NCCc2ccccc2)c2nc3ccccc3nc2n1CCN1CCOCC1,2,3.9*,9,6%,1,.
FC(F)(F)C1=NC(C(F)(F)F)=NP(N2CCOCC2)(N2CCOCC2)=N1,9,1.1,10,10%,1,i
CCC(=NCC1CCCO1)c1c(O)n(-c2ccccc2)c(=O)[nH]c1=O (configuration not stated),8,1.1,8,5%,1,i
CC1CCCCN1CC(=O)c1ccc2cc[nH]c2c1 (configuration not stated),5,1.9,4,13%,1.1,i
SMILES,PMK inhibit,Autofluor 339,MK inhibit,NADH coupling,Abs 340nm,DPM-DC inhibit
c1ccc2c3c([nH]c2c1)CNCC3,8,1,8,3%,0.98,i
FC(F)(F)c1ccc2c(c1)NP(=S)(N1CCOCC1)c1nccn1-2 (configuration not stated),0,1.1,7,2%,1.1,i
Cc1cc(N2CCOCC2)nc2ccc(NC(=O)CCC(=O)N3CCC4(CC3)OCCO4)cc12,13,4.8*,8,11%,1.1,.
C=CCn1c(O)c(C(=O)CCCCCC)c(=O)[nH]c1=O,4,1.1,3,2%,1,i
COC(=O)c1c(C)n(Cc2ccc3c(c2)OCO3)c2ccc(O)cc12,2,1.1,8,2%,0.99,i
c1ccc2c(c1)[nH]c1cnccc12,4,2.4*,7,1%,1,.
COCCCn1c(N)c(C(=O)OC(C)COC)c2nc3ccccc3nc21 (configuration not stated),13,3.9*,14,14%,1.1,.
CCC(=O)Nc1cc(C(=O)N2CCC3(CC2)OCCO3)ccc1S(=O)(=O)c1ccc(C)cc1,11,1.1,4,5%,1,i
CCCCn1c(N)c(C(=O)NCCN2CCOCC2)c2nc3ccccc3nc21,14,2.1*,0,7%,1.1,.
CCC(C)NC(=O)c1c(N)n(CC2CCCO2)c2nc3ccccc3nc12 (configuration not stated),17,2.5*,8,4%,1,.
CC(C)(C)OC(=O)c1c(N)n(Cc2ccco2)c2nc3ccccc3nc12,5,2.5*,8,4%,0.98,.
CCOC(=O)c1c(N)n(CCN2CCCCC2)c2nc3ccccc3nc12,19,4.9*,0,10%,1.1,.
CCOCC(=O)NC1CCSC1=O (configuration not stated),25*,0.99,2,3%,0.98,i
COc1ccc(CCNC(=O)c2c(N)n(CCN3CCOCC3)c3nc4ccccc4nc23)cc1,9,3.4*,3,2%,1,.
CCCCn1c(C)c(C(=O)OCC)c2c(CN3CCOCC3)c(O)ccc21,8,1,5,11%,0.99,i
Cc1[nH]c2ccccc2c1/C=N/O,9,1.2,3,4%,1,i
CC(=O)c1ccccc1NC(=O)C1C2CCC(O2)C1C(=O)O (configuration not stated),6,1.1,11,6%,1,i
COc1ccc(CN2CCN(c3ccccc3)CC2)c(C)c1C,23,1.1,50*,24%,1.1,i
CCCCCCn1c(=O)c(C(=O)Nc2c(C)n(C)n(-c3ccccc3)c2=O)c(O)c2ccccc21,4,1.1,2,2%,0.98,i
Cn1c2ccccc2c2c(C(=O)N3CCC4(CC3)OCCO4)cn(C3CCCC3)c(=O)c21,17,2.1*,16,17%,1.1,.
CCC(=NCCCN1CCOCC1)c1c(O)n(Cc2ccccc2)c(=O)[nH]c1=O,8,1,4,2%,1,i
CC1(C)CC(n2[nH]c(=O)c3c2NC(=O)CSC3c2ccccc2)CCO1 (configuration not stated),4,1.1,6,3%,1,i
